# Test results: PubChem BioAssay (NCATS)
# Unmarked numbers belong to inactive results. Results filed as inconclusive are left out. Where a call stands in place of a potency, no number is given. Activity calls are given as the source filed them. Unless noted, calls follow the shape of the dose curve; as a rule, active = well fitted curve in the direction sought with a large enough effect; inconclusive = small, poorly fitted or top-dose-only effect, or another doubt; inactive = no such curve, though single readings can be large; an effect the other way counts as inactive or inconclusive.
# What was measured:
# [1] = qHTS for differential inhibitors of proliferation of Plasmodium falciparum line GB4 (AID 1816); settings: Potency: Plasmodium falciparum GB4 proliferation inhibition;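 also: potency is read from the fitted curve at half-maximal effect; parasite growth measured after 72 h incubation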
# [2] = qHTS for differential inhibitors of proliferation of Plasmodium falciparum line 3D7 (AID 1876); also: potency is read from the fitted curve at half-maximal effect
# [3] = qHTS for differential inhibitors of proliferation of Plasmodium falciparum line D10 (AID 1877);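 also: potency is read from the fitted curve at half-maximal effect; parasites grown with compound for 72 h before DNA staining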
# [4] = qHTS for differential inhibitors of proliferation of Plasmodium falciparum line W2 (AID 1883); settings: Potency: Plasmodium falciparum W2 proliferation inhibition;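 also: potency is read from the fitted curve at half-maximal effect; parasites grown with compound for 72 h before lysis and staining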
# [5] = qHTS for differential inhibitors of proliferation of Plasmodium falciparum line HB3 (AID 1886); settings: Potency: Plasmodium falciparum HB3 proliferation inhibition;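 also: potency is read from the fitted curve at half-maximal effect; parasites grown with compound for 72 h before SYBR Green readout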
# [6] = target: Ferritin light chain (Equus caballus) (UniProt P02791); assay: qHTS Validation Assay for Identification of Novel General Anesthetics (AID 2323); also: series mostly up to about 77 µM
# Method in brief: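 Apoferritin from horse spleen (10 uM) was mixed with 1-aminoanthracene at 50% saturation in PBS, then compounds were added. After 10 min at room temperature, fluorescence was read (ex 380 nm, em 535 nm) and normalized to free-probe and complex controls.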
# [7] = target: ATP-dependent DNA helicase Q1 (Homo sapiens) (UniProt P46063); assay: qHTS Validation Assay for Inhibitors of RecQ-Like Dna Helicase 1 (RECQ1) (AID 2353)
# Method in brief: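 50 nM RECQ1T1 preincubated 15 min with compound in Tris pH 8.0 buffer with MgCl2, DTT, Tween-20 and 2.5 ug/ml poly(dI-dC); started with 200 nM TAMRA/BHQ-2 forked duplex and 2 mM ATP. Unwinding read as fluorescence (525/598 nm), two reads 2 h apart.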
# [8] = Validation screen for small molecules that induce DNA re-replication in MCF 10A normal breast cells (AID 463097); also: nearly all actives have a fitted effect of over 60% in size
# Method in brief: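 DNA re-replication was detected as a rise in nuclei with elevated Hoechst fluorescence after a 48 hr compound exposure of MCF 10A cells at 37 C.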
# [9] = Quantitative high throughput screen for delayed death inhibitors of the malarial parasite plastid, 48 hour incubation (AID 488752); also: potency is read from the fitted curve at half-maximal effect; nearly all actives have a fitted effect of over 65% in size
# Method in brief: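 Erythrocytes infected with firefly luciferase-expressing P. falciparum (2% hematocrit, 0.1% parasitemia) cultured with compound for 48 h at 37 C, 5% CO2, in RPMI 1640/0.5% Albumax. Growth inhibition read as loss of luminescence.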
# [10] = target: M-phase phosphoprotein 8 (Homo sapiens) (UniProt Q99549); assay: qHTS Validation Assay for Inhibitors for MPP8 Chromodomain Interactions with Methylated Histone Tails (AID 488949);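 also: AlphaScreen signal from MPP8 chromodomain bound to biotinylated H3K9me3 peptide; top concentration of the series differs between compounds; nearly all actives have a fitted effect of over 55% in size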
# Method in brief: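 Disruption of the preformed MPP8–trimethyl-H3K9 peptide complex (both 50 nM, 30 min, RT) is measured after 30 min compound exposure, using AlphaScreen proximity beads; aurintricarboxylic acid titration serves as plate control.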
# [11] = target: Transient receptor potential cation channel subfamily V member 1 (Homo sapiens) (UniProt Q8NER1); assay: HTS Assay for Compounds that Act as Enhancers of the Vanilloid Receptor 1 (AID 488979)
# Method in brief: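 TRPV1 cells loaded with Fluo-8 calcium dye; compound added and Ca2+ signal (ex 480/em 520 nm) followed 3 min, then capsaicin at EC20 added and read 2 more min to detect enhancement.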
# [12] = target: Thyrotropin receptor (Homo sapiens) (UniProt P16473); assay: qHTS Assay for Antagonists of the Thyroid Stimulating Hormone Receptor (AID 488980); also: series mostly up to about 58 µM
# Method in brief: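 Cells expressing human TSHR (HEK293) are dispensed in HBSS/HEPES containing 70 uM RO 20-1724, compound is added, then TSH at EC80 (4 nM final). Antibody in lysis buffer follows, 30 minutes at room temperature before HTRF detection.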
# [13] = target: Thyrotropin-releasing hormone receptor (Homo sapiens) (UniProt P34981); assay: qHTS for Small Molecule Agonists and Allosteric Enhancers of Human TRH Receptor: Validation Screen for Agonists (AID 493127;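 active = calcium activation more than 3 SD above the typical response in the agonist read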); settings: TRH receptor agonist cell assay; at 2 µM; active compounds read high
# Method in brief: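 TRHR cells loaded with fluo-8 calcium dye; FDSS kinetic fluorescence (Ex 480/Em 530) read at 1 s/cycle after 23 nL compound addition. Agonist-mode calcium response recorded before the 10 nM TRH (EC20) addition.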
# [14] = target: Galactokinase (Homo sapiens) (UniProt P51570); assay: qHTS Validation Assay for Inhibitors of Human Galactokinase (GALK) (AID 493189)
# Method in brief: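 Compounds were pin-transferred into ATP buffer, then GALK-galactose mix was added (final 5 nM enzyme, 100 uM galactose, 35 uM ATP). After 1 h at room temperature, remaining ATP was measured luminescently.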
# [15] = Validation screen for small molecules that induce DNA re-replication in SW480 colon adenocarcinoma cells (AID 504364)
# Method in brief: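 SW480 cells (250/well) exposed 48 h at 37 C, 5% CO2, then Hoechst-stained 40 min. Nuclear DNA content imaged by fluorescence scanning (405 nm excitation, 500-530 nm emission); re-replication scored as increased nuclei with elevated intensity.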
# [16] = target: DNA dC->dU-editing enzyme APOBEC-3G (Homo sapiens) (UniProt Q9HC16); assay: qHTS for inhibitors of Vif-A3G interactions: Validation (AID 588379)
# Method in brief: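 HeLa cells stably expressing Vif and A3G-eYFP, 700 cells/well, incubated overnight at 37 deg C, then exposed to compound overnight at 37 deg C. Inhibition of Vif-mediated degradation read as increased yellow fluorescence (Ex 488/Em 500-530) by laser-scanning cytometry.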
# [17] = target: Voltage-gated inwardly rectifying potassium channel KCNH2 (Homo sapiens) (UniProt Q12809); assay: qHTS Assay for Small Molecule Inhibitors of the Human hERG Channel Activity (AID 588834);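 also: top concentration of the series differs between compounds; lower thallium flux fluorescence means stronger hERG block; nearly all actives have a fitted effect of over 50% in size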
# Method in brief: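 Measured: FluxOR fluorescence after thallium stimulation in U2OS cells transduced with hERG by baculovirus. Compounds pre-incubated around 10 min; medium Opti-MEM with 2% FCS. AC50 from Hill equation.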
# [18] = tested on: Zika virus NS2B-NS3 protease; assay: Primary screen GU AMC qHTS for Zika virus inhibitors (AID 1347154); also: nearly all actives have a fitted effect of over 70% in size
# Method in brief: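 Unlinked Zika NS2B hydrophilic domain–NS3 protease complex at 25 nM in 10 mM Tris-HCl pH 8.0, 0.01% Tween 20, with an AMC peptide substrate. Fluorescence change (340/450 nm) over 15 min at room temperature, normalized to controls, fitted to 4-parameter Hill.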
# [19] = Primary qHTS for small molecule stabilizers of the endoplasmic reticulum resident proteome: Secreted ER Calcium Modulated Protein (SERCaMP) assay (AID 1508630)
# Method in brief: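 GLuc-SERCaMP-expressing SH-SY5Y cells, pretreated 16 h with compound, are challenged with thapsigargin to empty ER calcium stores; after 4 h, coelenterazine is added directly to the medium and luminescence is imaged.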
# Thyrotropin receptor (Homo sapiens), sequence (P16473 whole entry, looked up): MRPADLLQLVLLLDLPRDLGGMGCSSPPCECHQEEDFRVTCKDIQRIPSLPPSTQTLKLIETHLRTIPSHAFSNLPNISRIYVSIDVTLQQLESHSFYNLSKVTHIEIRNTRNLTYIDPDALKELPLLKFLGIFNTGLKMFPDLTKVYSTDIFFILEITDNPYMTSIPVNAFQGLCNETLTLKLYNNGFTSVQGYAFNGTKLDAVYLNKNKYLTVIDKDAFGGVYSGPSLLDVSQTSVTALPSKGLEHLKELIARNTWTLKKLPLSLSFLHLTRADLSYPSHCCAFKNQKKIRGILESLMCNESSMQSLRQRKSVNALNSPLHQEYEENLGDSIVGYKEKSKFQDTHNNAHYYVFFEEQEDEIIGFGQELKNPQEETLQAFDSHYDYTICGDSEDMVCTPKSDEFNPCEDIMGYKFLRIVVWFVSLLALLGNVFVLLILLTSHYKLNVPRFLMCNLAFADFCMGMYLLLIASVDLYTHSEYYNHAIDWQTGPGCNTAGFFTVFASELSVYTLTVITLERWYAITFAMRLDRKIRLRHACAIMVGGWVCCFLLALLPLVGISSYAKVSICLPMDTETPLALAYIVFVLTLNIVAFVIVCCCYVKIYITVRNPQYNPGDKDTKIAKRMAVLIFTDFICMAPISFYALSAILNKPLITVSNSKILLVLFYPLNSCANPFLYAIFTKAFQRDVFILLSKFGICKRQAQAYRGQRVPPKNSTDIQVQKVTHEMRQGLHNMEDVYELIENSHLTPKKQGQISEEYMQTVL
# ATP-dependent DNA helicase Q1 (Homo sapiens), sequence (P46063 whole entry, looked up): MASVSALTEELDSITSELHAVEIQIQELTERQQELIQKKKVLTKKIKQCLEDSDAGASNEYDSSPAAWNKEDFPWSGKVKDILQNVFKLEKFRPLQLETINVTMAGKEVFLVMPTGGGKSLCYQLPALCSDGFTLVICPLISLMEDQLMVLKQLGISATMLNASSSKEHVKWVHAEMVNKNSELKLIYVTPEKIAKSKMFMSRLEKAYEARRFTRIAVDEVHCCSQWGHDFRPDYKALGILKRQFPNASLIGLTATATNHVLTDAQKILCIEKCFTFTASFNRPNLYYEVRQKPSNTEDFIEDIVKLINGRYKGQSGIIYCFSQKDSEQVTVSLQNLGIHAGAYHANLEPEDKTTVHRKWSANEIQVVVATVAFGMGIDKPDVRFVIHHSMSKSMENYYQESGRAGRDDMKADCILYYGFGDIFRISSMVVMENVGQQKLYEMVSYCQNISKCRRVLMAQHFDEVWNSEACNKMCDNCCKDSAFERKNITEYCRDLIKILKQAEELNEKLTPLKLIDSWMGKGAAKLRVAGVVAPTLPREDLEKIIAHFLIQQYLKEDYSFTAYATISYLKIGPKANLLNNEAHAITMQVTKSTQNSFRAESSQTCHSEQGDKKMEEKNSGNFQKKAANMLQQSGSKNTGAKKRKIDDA
# Transient receptor potential cation channel subfamily V member 1 (Homo sapiens), sequence (Q8NER1 whole entry, looked up): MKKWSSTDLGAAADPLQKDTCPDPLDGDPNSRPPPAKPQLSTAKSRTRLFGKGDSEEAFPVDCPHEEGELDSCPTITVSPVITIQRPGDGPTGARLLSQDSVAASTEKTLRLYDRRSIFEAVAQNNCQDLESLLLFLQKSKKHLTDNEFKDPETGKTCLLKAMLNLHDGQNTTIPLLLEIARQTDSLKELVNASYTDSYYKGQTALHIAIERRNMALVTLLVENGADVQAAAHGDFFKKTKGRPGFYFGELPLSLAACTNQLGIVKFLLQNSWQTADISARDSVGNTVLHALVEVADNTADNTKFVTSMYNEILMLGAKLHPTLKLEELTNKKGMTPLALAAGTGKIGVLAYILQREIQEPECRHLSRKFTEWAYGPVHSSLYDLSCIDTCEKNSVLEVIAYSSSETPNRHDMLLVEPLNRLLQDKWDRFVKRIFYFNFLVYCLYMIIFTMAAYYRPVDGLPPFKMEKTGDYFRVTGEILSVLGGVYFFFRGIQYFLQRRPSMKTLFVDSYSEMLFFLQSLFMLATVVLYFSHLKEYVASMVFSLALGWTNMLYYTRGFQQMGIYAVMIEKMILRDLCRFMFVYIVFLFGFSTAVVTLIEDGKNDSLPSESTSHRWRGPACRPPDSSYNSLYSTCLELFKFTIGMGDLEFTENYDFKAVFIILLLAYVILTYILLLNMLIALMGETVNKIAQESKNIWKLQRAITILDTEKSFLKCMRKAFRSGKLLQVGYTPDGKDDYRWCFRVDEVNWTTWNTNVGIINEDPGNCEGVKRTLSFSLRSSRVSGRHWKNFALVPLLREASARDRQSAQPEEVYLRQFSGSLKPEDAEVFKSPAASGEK
# DNA dC->dU-editing enzyme APOBEC-3G (Homo sapiens), sequence (Q9HC16 whole entry, looked up): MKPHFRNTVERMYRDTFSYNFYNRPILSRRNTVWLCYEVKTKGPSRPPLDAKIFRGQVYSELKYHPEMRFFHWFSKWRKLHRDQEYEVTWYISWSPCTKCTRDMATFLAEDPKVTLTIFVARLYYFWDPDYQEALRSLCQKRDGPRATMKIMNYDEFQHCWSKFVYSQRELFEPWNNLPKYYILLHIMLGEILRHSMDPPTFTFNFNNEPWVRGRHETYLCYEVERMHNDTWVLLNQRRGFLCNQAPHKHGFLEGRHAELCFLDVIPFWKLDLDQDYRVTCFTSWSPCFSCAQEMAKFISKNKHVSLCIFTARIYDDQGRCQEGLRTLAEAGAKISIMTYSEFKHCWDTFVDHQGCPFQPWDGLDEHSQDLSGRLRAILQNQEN
# Galactokinase (Homo sapiens), sequence (P51570 whole entry, looked up): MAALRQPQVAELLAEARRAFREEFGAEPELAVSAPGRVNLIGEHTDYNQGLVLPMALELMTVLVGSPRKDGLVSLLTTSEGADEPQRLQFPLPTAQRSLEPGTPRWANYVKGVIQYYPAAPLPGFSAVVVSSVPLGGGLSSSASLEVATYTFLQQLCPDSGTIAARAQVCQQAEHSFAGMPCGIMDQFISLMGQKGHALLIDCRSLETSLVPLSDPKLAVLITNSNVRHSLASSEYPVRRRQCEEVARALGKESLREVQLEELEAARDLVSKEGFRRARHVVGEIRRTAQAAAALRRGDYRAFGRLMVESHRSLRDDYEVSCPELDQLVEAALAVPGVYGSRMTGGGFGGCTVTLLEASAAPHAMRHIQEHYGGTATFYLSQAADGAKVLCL
# Voltage-gated inwardly rectifying potassium channel KCNH2 (Homo sapiens), sequence (Q12809 whole entry, looked up): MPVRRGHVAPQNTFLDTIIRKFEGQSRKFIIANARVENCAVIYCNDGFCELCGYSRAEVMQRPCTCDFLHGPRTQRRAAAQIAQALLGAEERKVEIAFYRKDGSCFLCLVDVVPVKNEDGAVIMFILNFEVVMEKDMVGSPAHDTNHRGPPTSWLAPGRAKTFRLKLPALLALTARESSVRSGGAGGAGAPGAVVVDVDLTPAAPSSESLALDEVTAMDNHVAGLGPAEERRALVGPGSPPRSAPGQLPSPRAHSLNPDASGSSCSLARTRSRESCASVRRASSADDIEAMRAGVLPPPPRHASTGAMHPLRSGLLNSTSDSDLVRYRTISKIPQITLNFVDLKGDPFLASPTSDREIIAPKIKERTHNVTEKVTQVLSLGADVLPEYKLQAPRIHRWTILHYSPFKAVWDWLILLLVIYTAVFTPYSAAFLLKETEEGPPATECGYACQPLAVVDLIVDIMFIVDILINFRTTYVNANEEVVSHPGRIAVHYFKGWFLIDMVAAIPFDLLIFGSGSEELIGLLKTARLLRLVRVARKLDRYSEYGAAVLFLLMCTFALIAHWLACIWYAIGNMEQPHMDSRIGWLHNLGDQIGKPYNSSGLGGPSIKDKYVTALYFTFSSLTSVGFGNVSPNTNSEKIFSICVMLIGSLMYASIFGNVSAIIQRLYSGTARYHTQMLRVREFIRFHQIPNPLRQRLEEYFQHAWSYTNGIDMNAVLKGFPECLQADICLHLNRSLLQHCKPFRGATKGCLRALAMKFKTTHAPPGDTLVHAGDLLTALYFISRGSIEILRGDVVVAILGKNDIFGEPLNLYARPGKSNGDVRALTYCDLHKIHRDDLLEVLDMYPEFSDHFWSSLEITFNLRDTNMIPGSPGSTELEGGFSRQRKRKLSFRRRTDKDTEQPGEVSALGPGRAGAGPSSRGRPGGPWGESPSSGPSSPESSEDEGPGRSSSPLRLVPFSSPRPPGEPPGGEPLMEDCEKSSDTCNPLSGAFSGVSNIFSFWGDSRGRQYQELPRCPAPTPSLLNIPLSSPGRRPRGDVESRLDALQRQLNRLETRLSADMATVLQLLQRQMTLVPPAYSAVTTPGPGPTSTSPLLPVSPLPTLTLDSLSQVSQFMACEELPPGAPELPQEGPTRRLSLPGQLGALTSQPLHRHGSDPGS
# Thyrotropin-releasing hormone receptor (Homo sapiens), sequence (P34981 whole entry, looked up): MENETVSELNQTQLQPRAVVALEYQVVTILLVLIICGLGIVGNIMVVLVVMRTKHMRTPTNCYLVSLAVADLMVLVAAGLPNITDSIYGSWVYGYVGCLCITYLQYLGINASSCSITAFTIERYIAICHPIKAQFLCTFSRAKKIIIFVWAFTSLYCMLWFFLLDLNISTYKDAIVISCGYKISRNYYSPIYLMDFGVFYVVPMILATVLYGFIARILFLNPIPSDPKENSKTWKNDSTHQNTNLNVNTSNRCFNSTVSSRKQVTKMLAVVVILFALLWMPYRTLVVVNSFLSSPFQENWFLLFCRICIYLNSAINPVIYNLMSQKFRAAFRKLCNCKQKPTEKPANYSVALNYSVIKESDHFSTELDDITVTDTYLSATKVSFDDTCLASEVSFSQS
# Ferritin light chain (Equus caballus), sequence (P02791 2-175 limits assumed): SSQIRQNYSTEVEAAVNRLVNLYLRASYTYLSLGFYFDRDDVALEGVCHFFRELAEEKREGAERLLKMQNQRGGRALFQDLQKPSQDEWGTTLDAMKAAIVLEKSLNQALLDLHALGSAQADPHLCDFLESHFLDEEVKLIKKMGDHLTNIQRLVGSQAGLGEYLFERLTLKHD
structure (smiles),measurement,setting,value
COC(=O)c1c(-c2cc(OC)c(OC)c(OC)c2)c2ccnc(OCc3ncccn3)c2c(=O)n1Cc1ccnc(C)c1,Potency,[1],4.47 µM (active)
same,Potency,[2],2 µM (active)
same,Potency,[3],4.47 µM (active)
same,Potency,[4],2.51 µM (active)
same,Potency,[5],2.82 µM (active)
same,outcome,[6],inactive
same,Potency,[7],inactive
same,Potency,[8],inactive
same,Potency,[9],9.28 µM (active)
same,Potency,[10],inactive
same,outcome,[11],inactive
same,outcome,[12],inactive
same,activation,[13],0.438%
same,outcome,[14],inactive
same,outcome,[15],inactive
same,Potency,[16],inactive
same,Potency,[17],inactive
same,Potency,[18],inactive
same,Potency,[19],inactive
